Test results: PubChem BioAssay AID1159580 (chemical genetic matrix, 2015)
Several values for one entry are separate records, joined by “and”; a condition that tells them apart may be missing. Equal entries are not always repeated. Hit rate of the full screen: of about 5,500 compounds, about 2,000 (36%) were called active. About 18% were inconclusive and are not listed. No stated cut-off is given here; in the data, active means normalized growth mostly below about 0.91 (no sharp cut-off); inconclusive means no clear call, values can overlap the other calls; inactive means mostly above about 0.92. Some of the results follow. *1 amine or outer side, *2 acyl side, *3 side chain or, on linkers, in order; H or OH if unused. Where a SMILES comes first, the peptide text is derived from it. Bridges are numbered along the chain shown (N, C = ends). [ ]: non-standard residue; d: D form. The star is where a group is joined. ξ: configuration not given here. ΔAla(E,3-NHCONH2) = NC(=O)N/C=C(/N)C(=O)O; X2 = NC1=NCCC(C(N[*:1])C(=O)[*:2])N1; ξβ3hOrn = NCCCC(N)CC(=O)*; Dap = NC[CH](N)C(=O)O

Experiment: chemical genetic growth profiling, strain panel (AID 1159580);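 further: tested at 20 µM; growth read once vehicle control cultures reached saturation at 30 °C; 1 = growth at the plate median or of vehicle wells; lower values mean less growth of the strain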
Details: S. cerevisiae deletion strains, growth OD

Measured: normalized growth

NCCCC(N)CC(=O)NCC1NC(=O)C(CO)NC(=O)C(N)CNC(=O)C(C2CCN=C(N)N2)NC(=O)/C(=C\NC(N)=O)NC1=O (stereo not drawn) (H-[Dap]S[Dap](ξβ3hOrn)[ΔAla(E,3-NHCONH2)][X2]; lactam 1-C; configuration not given here)
inactive: locus YAL013W, strain DEP1, hits give low values 0.999 | locus YAL021C, strain ccr4, hits give low values 1.01 | locus YAL026C, strain drs2, hits give low values 0.994 | locus YAL030W, strain snc1, hits give low values 1.03 | locus YBL061C, strain skt5, hits give low values 1.02 | locus YBR009C, strain hhf1, hits give low values 0.975 | locus YBR021W, strain FUR4, hits give low values 0.997 | locus YBR023C, strain chs3, hits give low values 1.01 | locus YBR171W, strain sec66, hits give low values 1.02 | locus YBR229C, strain ROT2, hits give low values 1.01 | locus YBR231C, strain swc5, hits give low values 1.05 | locus YBR279W, strain paf1, hits give low values 1.01 | locus YCL011C, strain gbp2, hits give low values 0.984 | locus YCL016C, strain dcc1, hits give low values 0.989 | locus YCL029C, strain bik1, hits give low values 1.03 | locus YCL069W, strain vba3, hits give low values 1.01 | locus YCR088W, strain abp1, hits give low values 1.02 | locus YDL005C, strain med2, hits give low values 0.994 | locus YDL035C, strain GPR1, hits give low values 1.01 | locus YDL040C, strain nat1, hits give low values 1.01 | locus YDL074C, strain BRE1, hits give low values 1.02 | locus YDL101C, strain DUN1, hits give low values 1 | locus YDL185W, strain tfp1, hits give low values 1.03 | locus YDL192W, strain arf1, hits give low values 0.998 | locus YDR001C, strain nth1, hits give low values 0.999 | locus YDR069C, strain doa4, hits give low values 1.03 | locus YDR101C, strain arx1, hits give low values 1.02 | locus YDR137W, strain rgp1, hits give low values 0.991 | locus YDR159W, strain sac3, hits give low values 0.975 | locus YDR162C, strain NBP2, hits give low values 1.01 | locus YDR195W, strain ref2 1.05 | locus YDR297W, strain sur2, hits give low values 1.03 | locus YDR318W, strain mcm21, hits give low values 1.02 | locus YDR334W, strain swr1, hits give low values 1 | locus YDR335W, strain msn5, hits give low values 1.02 | locus YDR388W, hits give low values 1.01 | locus YDR392W, strain spt3, hits give low values 0.928 | locus YDR502C, strain sam2, hits give low values 1.01 | locus YEL003W, strain gim4, hits give low values 1.04 | locus YEL037C, strain rad23, hits give low values 1.02 | locus YEL061C, strain CIN8 (second series), hits give low values 1.02 | locus YEL061C, strain CIN8, hits give low values 0.997 | locus YER015W, strain faa2, hits give low values 1.01 | locus YER016W, strain bim1, hits give low values 0.993 | locus YER110C, hits give low values 1.02 | locus YER111C, strain swi4, hits give low values 0.999 | locus YER155C, strain BEM2 (second series), hits give low values 1 | locus YER155C, strain BEM2, hits give low values 1 | locus YER167W, strain BCK2, hits give low values 0.996 | locus YFR010W, strain ubp6, hits give low values 1.05 | locus YGL078C, strain dbp3, hits give low values 1.02 | locus YGL086W, strain mad1, hits give low values 0.997 | locus YGL167C, strain pmr1, hits give low values 1.02 | locus YGL173C, strain kem1, hits give low values 1.04 | locus YGL227W, strain vid30, hits give low values 1.01 | locus YGL240W, strain doc1, hits give low values 1.06 | locus YGL248W, strain PDE1, hits give low values 1.01 | locus YGL253W, strain hxk2, hits give low values 0.984 | locus YGR078C, strain PAC10, hits give low values 1.01 | locus YGR135W, strain pre9, hits give low values 1.04 | locus YGR229C, strain SMI1, hits give low values 1.02 | locus YGR252W, strain gcn5, hits give low values 0.993 | locus YHR013C, strain ard1, hits give low values 1.03 | locus YHR027C, strain rpn1, hits give low values 1.01 | locus YHR030C, strain SLT2, hits give low values 1 and 1.03 | locus YHR079C, strain IRE1 (second series), hits give low values 1.02 | locus YHR079C, strain IRE1, hits give low values 1.03 | locus YHR094C, strain hxt1, hits give low values 1.01 | locus YHR129C, strain ARP1, hits give low values 0.999 | locus YHR142W, strain chs7, hits give low values 1.01 | locus YHR200W, strain rpn10, hits give low values 1.02 | locus YIL066C, strain RNR3, hits give low values 1.01 | locus YIL073C, strain SPO22, hits give low values 1.08 | locus YIL125W, strain kgd1, hits give low values 1.01 | locus YIR030C, strain dcg1, hits give low values 1.01 | locus YJL092W, strain hpr5, hits give low values 1.03 | locus YJL095W, strain BCK1 (second series), hits give low values 1.03 | locus YJL095W, strain BCK1, hits give low values 1.01 and 1.04 | locus YJL115W, strain asf1, hits give low values 1.02 | locus YJL129C, strain trk1, hits give low values 1.01 | locus YJL134W, strain LCB3, hits give low values 1.01 | locus YJL154C, strain vps35, hits give low values 1.01 | locus YJL164C, strain tpk1, hits give low values 1 | locus YJL166W, strain qcr8, hits give low values 1.04 | locus YJL168C, strain set2, hits give low values 1.01 | locus YJL187C, strain SWE1 (second series), hits give low values 1.01 | locus YJR043C, strain POL32, hits give low values 1.01
